Giardia kill: Small Molecules that selectively kill Giardia lamblia: qHTS. Giardia lamblia trophozoite viability. activity change, % at 7.66 µM, hits read low. hit rate 0.15% among 340,000; in the data active = activity change below about -80%; inconclusive = between about -30% and that limit;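 note: parasites exposed to compound for two days anaerobically before the ATP read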
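Killing of trophozoites was scored by loss of ATP luminescence after a 48 hrs anaerobic exposure to compounds at 37 deg C, using 100 cells per well.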
ELG1 repair inh: qHTS screen for small molecules that inhibit ELG1-dependent DNA repair in human embryonic kidney (HEK293T) cells expressing luciferase-tagged ELG1 | HEK293T ELG1-luciferase reporter, luminescence, 16 h; DNA damage induced by 5-fluorouridine | Potency, µM (top dose mostly 46.1 µM), for the others: at the highest dose activity change, negative = inhibition, hits mostly inhibitors | hit rate 2.3% among 330,000; note: potency is the fitted concentration of half-maximal effect; nearly all actives have a fitted effect of over 55% in size
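In this reporter screen, reduction of luminescence relative to DMSO vehicle indicated activity. Compounds and 5-fluorouridine were added together to 2,000 cells per well, incubated for 16 hr at 37 °C, then developed with ONE-Glo.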
TDP1 block: qHTS Assay for Inhibitors of Tyrosyl-DNA Phosphodiesterase (TDP1); hit rate 0.28% among 350,000; Tyrosyl-DNA phosphodiesterase 1 (Homo sapiens), Q9NUW8; recombinant TDP1, AlphaScreen DNA substrate cleavage; Potency, µM (doses to about 130 µM), without a hit: top-dose activity change, negative = inhibition, usual class: inhibitors; note: potency is the fitted concentration of half-maximal effect; nearly all actives have a fitted effect of over 40% in size
Target sequence (Q9NUW8 whole entry, looked up): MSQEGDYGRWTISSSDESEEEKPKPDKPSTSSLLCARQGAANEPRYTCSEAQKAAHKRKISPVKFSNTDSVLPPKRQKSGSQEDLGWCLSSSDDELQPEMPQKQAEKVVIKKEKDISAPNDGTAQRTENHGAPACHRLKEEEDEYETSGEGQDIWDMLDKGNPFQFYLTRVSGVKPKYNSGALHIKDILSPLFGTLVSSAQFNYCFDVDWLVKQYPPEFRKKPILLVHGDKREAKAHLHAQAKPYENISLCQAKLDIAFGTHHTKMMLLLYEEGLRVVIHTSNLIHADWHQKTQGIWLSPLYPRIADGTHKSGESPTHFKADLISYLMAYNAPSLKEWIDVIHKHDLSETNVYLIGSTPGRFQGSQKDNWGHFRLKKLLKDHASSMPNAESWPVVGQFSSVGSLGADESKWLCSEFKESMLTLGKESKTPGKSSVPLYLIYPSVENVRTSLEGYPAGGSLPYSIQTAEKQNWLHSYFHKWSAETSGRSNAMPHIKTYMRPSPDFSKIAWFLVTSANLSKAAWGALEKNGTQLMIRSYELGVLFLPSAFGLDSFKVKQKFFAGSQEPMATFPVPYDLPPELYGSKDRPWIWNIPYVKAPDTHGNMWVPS
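Tdp1 1 nM final; 15 min RT w/ cpd; substrate 15 nM, 5 min; beads 10 ug/ml, 10 min; AlphaScreen read. Neg ctrl: no enzyme.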
TDP1 cell CPT: qHTS for Inhibitors of human tyrosyl-DNA phosphodiesterase 1 (TDP1): qHTS in cells in presence of CPT; Potency, µM (highest dose often 46.2 µM), for the others: at the highest dose activity change, negative = growth inhibition, hits mostly inhibitors; chicken DT40 Tdp1-/-;hTDP1 cells + 20 nM CPT, ATP luminescence, 48 h; hit rate 12% among 420,000; note: potency is the fitted concentration of half-maximal effect; nearly all actives have a fitted effect of over 55% in size
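Chicken DT40 Tdp1-/- cells complemented with human TDP1, 400 cells/well, exposed to compounds plus 20 nM camptothecin for at least 48 h at 37 C; viability read as ATP content by CellTiter-Glo luminescence.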
DT40 TDP1 no CPT: qHTS for Inhibitors of human tyrosyl-DNA phosphodiesterase 1 (TDP1): qHTS in cells in absence of CPT; DT40 Tdp1-/- hTDP1 cells, no CPT, ATP luminescence, 48 h; Potency, µM (highest dose often 46.2 µM), inactives show top-dose activity change, negative = growth inhibition, most hits filed as inhibitors; hit rate 15% among 420,000; note: potency is the fitted concentration of half-maximal effect; nearly all actives have a fitted effect of over 55% in size
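A cellular qHTS used chicken DT40 cells lacking endogenous Tdp1 but carrying stably transfected human TDP1. Compounds were applied without camptothecin, and cell growth kinetics were judged by ATP-dependent luminescence after ≥48 hr.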
IL-1B inflam inh: qHTS for Inhibitors of Inflammasome Signaling: IL-1-beta AlphaLISA Primary Screen. THP-1 LPS/ATP IL-1B secretion, AlphaLISA, 16 h; active compounds read low. activity change, % at 57.5 µM. hit rate 4.7% among 360,000; in the data active = activity change below about -50%; inconclusive = mostly about -30% to -49%
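Secreted IL-1B measured by AlphaLISA bead assay after 16 h compound exposure of THP-1 cells; compounds (final up to 57.5 uM) added 1 h before LPS (250 ng/mL) and ATP (1.25 mM) stimulation; lower signal means less secretion.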
An asterisk follows results filed as active; u = inconclusive; x = not tested or not shown; [ ] = dose if it differs, or a comment. Compounds with a hit are over-represented: about 19% of the library has one in this group of screens. Unless noted, calls come from the whole dose curve; as a rule, active = well fitted curve in the direction sought with a large enough effect; inconclusive = small, poorly fitted or top-dose-only effect, or another doubt; inactive = no such curve, though single readings can be large; an effect the other way counts as inactive or inconclusive. % is set by controls: 0 for no effect and ±100 for the full control effect.

SMILES	Giardia kill	ELG1 repair inh	TDP1 block	TDP1 cell CPT	DT40 TDP1 no CPT	IL-1B inflam inh
COc1ccc(C)cc1NC(=O)c1cc(S(=O)(=O)N2CCN(c3cccc(C)c3C)CC2)ccc1F	x	x	7.8%	-20.9%	-27.5%	x
O=C(Nc1ccc(F)cc1)[C@H](CSCc1ccccc1)N1Cc2ccccc2C1=O	x	x	-2.3%	-25.4%	-21.1%	x
CN(C)C(=O)c1cccc(-c2cc(NC=O)c3ncc(-c4ccc(F)cc4)n3c2)c1	x	x	x	u	16.4µM*	82.4
COc1cc(OC)nc(Oc2ccccc2C(=O)Oc2ccccc2Cl)n1	-0.7	1.0%	0.0%	-14.5%	-17.3%	6.4
C[C@@H]1CC=C[C@H]2[C@H]1C(=O)N(Cc1ccccc1)[C@H]2c1ccc(F)c(-c2ccc(N(C)C)cc2)c1	1.9	u	8.3%	8.2µM*	14.6µM*	-1.1
CC(=O)N1CCN(c2ccc(NC(=O)c3ccccc3Cl)cc2)CC1	-4.0	0.1%	x	-7.4%	u	12.2
CCOC(=O)N1CCN(C(c2ccnc3ccccc23)c2nnnn2-c2ccc3c(c2)OCCO3)CC1 (centres undefined)	x	x	x	u	16.4µM*	23.6
COc1ccc(CN2C(=O)C(CC(=O)NCCCCc3ccccc3)CC(C(=O)N3CCCCCC3)=C2C)cc1 (centres undefined)	x	x	x	20.9µM*	20.9µM*	x
O=C(Nc1nc2cc3c(cc2s1)OCCO3)C1=COCCO1	-86.3*	u	5.6%	23.1µM*	u	-53.0*
Cn1c(=O)n(C/C=C/c2ccccc2)c(=O)c2c1nc1n2CCN1c1ccc(F)cc1	x	x	3.9%	3.1%	-18.3%	x
Cc1ccccc1CS(=O)(=O)CCC(=O)NCCCN1CCN(c2ccccc2F)CC1	-20.9	-10.6%	5.2%	u	u	-5.2
COc1ccc(C(=O)N2CCc3ccccc3C2)cc1S(=O)(=O)N1CCCC1	x	x	x	u	u	25.1
O=C(/C=C/c1ccccc1)c1cccs1	x	x	11.9%	6.68µM*	9.44µM*	x
c1ccc(-c2cc3nc(NCc4cccs4)nc(NCc4ccc5occc5c4)c3s2)cc1	x	x	x	u	u	-88.7*
N#Cc1ccc(CN2CCN(C(=O)CCNS(=O)(=O)c3ccc(F)c(Cl)c3)CC2)cc1	-22.3	-21.9%	-0.1%	u	18.4µM*	-5.6
COc1cccc(CN2C(=O)c3ccccc3Sc3ccc(C(=O)NCCc4ccc(C)cc4)cc32)c1	x	x	-2.3%	u	u	x
Cc1[nH]c2ccccc2c1/C=N/NC(=O)c1cc(-c2ccncc2)nc2ccccc12	13.0	u	8.7%	5.8µM*	5.17µM*	0.0
O=C(c1cc2ccccc2oc1=O)N(c1ccc(Cl)cc1)C1C=CS(=O)(=O)C1 (centres undefined)	-23.6	-1.7%	-1.1%	16.4µM*	u	0.0
CN(Cc1ccccc1)c1nc2c(c(=O)[nH]c(=O)n2C)n1CCCc1ccccc1	-5.3	u	8.2%	29.1µM*	35.5µM*	-53.9*
C#Cc1ccc([C@H]2C=C(C(=O)Nc3ccccc3)O[C@@H](OCc3ccc(CO)cc3)C2)cc1	34.2	-14.1%	3.5%	u	u	-57.2*
COc1cc2c(cc1OC)CN(C(=O)CSc1nc(C)cc(C)c1C#N)CC2	-12.9	2.59µM*	5.2%	23.1µM*	20.6µM*	u
Cc1cc(C)c(S(=O)(=O)Nc2ccccc2C(F)(F)F)c(C)c1	x	x	-9.0%[56.1 µM]	-7.0%	-12.4%	x
CCCCCCCCCCCC(=O)c1c(O)cccc1O	35.5	0.6%	2.6%	u	u	27.4
COc1ccc(Nc2oc(-c3ccccc3)nc2C#N)cc1	7.1	u	3.1%	-12.8%	1.9%	u
O=C(Nc1ccccc1C(=O)O)c1cccc(NC(=O)c2ccc(Br)o2)c1	15.2	2.4%	0.0%	-6.7%	1.64µM*	-5.7
